Cycloheximide cs – Cycloheximide Counterscreen for Small Molecule Inhibitors of Shiga Toxin; 12% of 300,000 active; cell reporter, cycloheximide protein synthesis inhibition counterscreen; max response, %; AID 2314, 2010; in the data active = max response mostly above about 13%, no sharp cut-off; inactive = mostly below about 14%; note: read at 38.3 µM for the half of the compounds with a filed dose; 0% is about no effect
Vaccinia Venus – qHTS for Stage-Specific Inhibitors of Vaccinia Orthopoxvirus: Venus Reporter Primary qHTS | Vaccinia virus Venus reporter expression, fluorescence | Potency, µM (highest dose often 36.5 µM), without a hit: at the top dose activity change, negative = inhibition, hits mostly inhibitors | 0.46% of 330,000 active | AID 720580, 2013; calls by dose curve; tested in A549 cells; note: potency is the fitted concentration of half-maximal effect; % is set by controls: 0 for no effect and ±100 for the full control effect; nearly all actives have a fitted effect of over 30% in size
LASV entry inh – qHTS for Inhibitors of binding or entry into cells for Lassa Virus | Lassa virus pseudotype entry inhibition, cell reporter | Potency, µM (series often up to 37.9 µM), for inactives: at the highest dose activity change, negative = inhibition, actives largely listed as inhibitors | 1.2% of 300,000 active; calls by dose curve; tested in HEK293 cells; note: potency is the fitted concentration of half-maximal effect; % is set by controls: 0 for no effect and ±100 for the full control effect; nearly all actives have a fitted effect of over 50% in size
Vaccinia mCherry – qHTS for Stage-Specific Inhibitors of Vaccinia Orthopoxvirus: mCherry Reporter Primary qHTS. 0.63% of 310,000 active. Vaccinia virus mCherry reporter infection, fluorescence. Potency, µM (titrated, usually from 36.5 µM), without a hit: at the top dose activity change, negative = inhibition, most hits filed as inhibitors. AID 720579, 2013; calls by dose curve; tested in A549 cells; note: potency is the fitted concentration of half-maximal effect; % is set by controls: 0 for no effect and ±100 for the full control effect; nearly all actives have a fitted effect of over 35% in size
MARV entry inh – qHTS for inhibitors of binding or entry into cells for Marburg Virus; Potency, µM (series often up to 37.8 µM), without a hit: at the highest dose activity change, negative = inhibition, most hits filed as inhibitors; Marburg virus pseudotyped entry inhibition, cell reporter; 1.8% of 300,000 active; AID 540276, 2011; calls by dose curve; tested in HEK293 cells; note: potency is the fitted concentration of half-maximal effect; % is set by controls: 0 for no effect and ±100 for the full control effect
Shiga toxin inh – A qHTS for Small Molecule Inhibitors of Shiga Toxin | Vero cells, Shiga toxin protein synthesis inhibition reporter | inhibition, % at 38.7 µM | 9.2% of 290,000 active; in the data active = inhibition mostly above about 28%, no sharp cut-off; inactive = mostly below about 43%; note: 0% is about no effect
Numbers without * were called inactive; i = inactive; ? = inconclusive; . = no result given; [ ] = remark or other dose. This is one part of a sample in which hits are shown more often than they occur.

SMILES	Cycloheximide cs	Vaccinia Venus	LASV entry inh	Vaccinia mCherry	MARV entry inh	Shiga toxin inh
O=C(O)c1ccccc1C(=O)NC1CCCCNC1=O (centres undefined)	1	-18%	-8%[46.1 µM]	-4%	-3%[46.1 µM]	27
O=C(O)c1cccnc1Nc1ccc(Cl)cc1	27*	24%	?	?	?	101*
c1ccc(-c2noc(-c3cccnc3)n2)nc1	42*	.	-23%	.	1%	80*
Cc1noc(C)c1NC(=O)N(C)C[C@@H]1Oc2ncc(Br)cc2C(=O)N([C@@H](C)CO)C[C@@H]1C	.	-8%	.	i	.	.
COC(=O)N/N=C\c1ccc(OC(=O)c2ccco2)cc1	7	-3%	-11%[46.1 µM]	i	3%[46.1 µM]	12
O=[N+]([O-])c1ccccc1CNc1ccc(F)c(Cl)c1	7	-21%	-6%	-29%	-8%	15
C/C(=N\NC(=O)c1ccoc1C)c1ccccc1	44*	-8%[7.34 µM]	3%	i[7.34 µM]	?	64*
Cc1ccc(N2CN=c3s/c(=C\c4cccnc4)c(=O)n3C2)cc1	20*	-7%	7%	-12%	-20%[46.1 µM]	28
CCOC(=O)c1sc(=NC(=O)c2ccc(F)cc2)n(C)c1C	29*	.	.	.	.	77*
COC(=O)N[C@H](CC(C)=O)c1ccc2c(c1)OCO2	.	.	.	.	-17%[14.2 µM]	.
Cc1cc(OCCN2CCCCC2)nc2ccccc12	10	-15%	-18%	.	?	13
COc1ccc(/C=N/n2c(SC)nnc(C(C)(C)C)c2=O)c(OC)c1	-1	-16%	6.3µM*	.	-6%	56
CCOC(=O)N1CCc2c(sc3c2c(=O)n(Cc2ccccc2)c(=O)n3CC(=O)Nc2ccccc2F)C1	.	-14%	18%[46.1 µM]	-17%	0%[46.1 µM]	.
CC1CC(C)CN(CC(=O)c2cccs2)C1 (centres undefined)	-2	-2%	6%	i	0%	-1
O=C(Nc1ccccn1)c1cc2cc([N+](=O)[O-])ccc2s1	40*	-7%	.	i	.	79*
O=C(O)c1cccc(-c2nnn(Cc3ccccc3)n2)c1	70*	-8%	?	-10%	?	63*
Cc1cc(NC(=O)c2ccc3[nH]c(C)c(C)c3c2)ccn1	34	-20%	-28%[46.1 µM]	?	-17%[46.1 µM]	52*
Cc1ccccc1CC(=O)N1CCN(C(=O)C2CCCO2)CC1 (centres undefined)	2	-2%	-10%[46.1 µM]	i	15%[46.1 µM]	-19
Cc1cc(C)n(-c2nc(-c3cccc(Cl)c3)cs2)n1	23*	-5%	14%	-14%	?	35
Brc1ccc2c(c1)OCCOCCOc1cc(Br)ccc1OCCOCCOCCO2	0	10µM*	?	?	?	-5
COc1cc(C)ccc1OCc1cc(C(=O)NC(C)Cn2cncn2)no1 (centres undefined)	65*	-21%	?	-7%	-2%	81*
Nc1ccccc1SC/C=C/CSc1ccccc1N	37*	-25%	-22%	?	24%	68*
CCc1ccc(C2=NN(C(=O)CCC(=O)O)C(c3cccs3)C2)cc1 (centres undefined)	9	.	.	.	.	2
CN(C)CCOC1c2ccccc2C=Cc2ccccc21	.	-11%	?	-10%	?	.
COc1ccc(C(O)c2nc(-c3cccc(CO)c3)cs2)cc1 (centres undefined)	.	-5%	.	?	.	.
SMILES	Cycloheximide cs	Vaccinia Venus	LASV entry inh	Vaccinia mCherry	MARV entry inh	Shiga toxin inh
CC1CCCCN1C(=O)CSc1nnc(-c2ccccc2Cl)o1 (centres undefined)	.	-11%	?	-14%	?	.
Cc1ccc(NC(=O)Cn2cc(C(=O)c3cccs3)c3ccccc32)cc1C	.	-16%	?	-19%	11µM*	.
O=C(CCCN1C(=O)c2ccccc2C1=O)NCCC1=CCCCC1	-2	.	-4%	.	-4%	-3
c1ccc(NCC2OCc3ccccc3CO2)cc1	43*	-16%	?	-1%	1%	98*
N#Cc1nc(-c2ccc(F)cc2)oc1NCc1ccco1	13*	.	.	.	.	86*
CCCn1cnc2cc(NCc3ccccc3OCC)ccc21	.	-5%[7.34 µM]	-9%[46.1 µM]	-1%[7.34 µM]	-4%[46.1 µM]	.
CC1CCN(S(=O)(=O)c2ccc3c(c2)N(CC(=O)NCCN(C)C)C(=O)CS3)CC1	.	-1%	.	-12%	4%[46.1 µM]	.
Cc1ccc(C(=O)Nc2nc3ccccc3[nH]2)cc1	1	?	?	i	1.4µM*	-7
COc1ccc(/C=C/C(=O)NC(C)CCc2ccccc2)cc1OC (centres undefined)	-2	.	-19%	.	-2%	-9
Cc1cc(=O)oc2cc(NC(=O)c3cc4ccccc4o3)ccc12	20	.	.	.	3%	80
COc1cccc(C2(CC(=O)N3CCN(c4ccccn4)CC3)CC(=O)N(C3CCCC3)C2=O)c1 (centres undefined)	.	-17%	.	-1%	.	.
COc1ccccc1N1CCN(C(=O)c2cnc(N3CCCCC3)c3ccccc23)CC1	.	-26%[7.34 µM]	?	?	.	.
CC(C(=O)N1CCc2ccccc21)n1cccc1 (centres undefined)	-2	.	-5%	.	17%	-11
Cc1ccc(-c2nc(C#N)c(NCc3ccco3)o2)cc1	54*	1%	5%	.	8%	89*
Cn1cc(C(=O)N/N=C/c2cc(Br)cs2)c2ccccc21	-2	.	.	.	.	0
Cc1c(C(=O)N2CCCCCC2)sc2ncnc(NCC3CCCO3)c12 (centres undefined)	.	-12%	.	i	.	.
O=C(O)c1ccc(N/N=C/c2ccnc3ccccc23)cc1	41*	-6%[7.34 µM]	.	-3%[7.34 µM]	.	91*
CCCNC(=S)Nc1ccc(Nc2ccccc2)cc1	15	-18%	?	-25%	?	38
CCc1cccc(NC(=O)NC2CCCCC2)c1	23*	-26%	?	-26%	?	44
CC(=O)N1N=C(c2ccco2)CC1c1cccs1 (centres undefined)	5	-15%	-10%	i	6%	-5
Nc1c(Cl)ncnc1N/N=C/c1ccc(O)cc1	26*	.	.	.	-2%	47*
Nc1c(C(=O)Nc2cccc(C(=O)O)c2)sc2nc3c(cc12)CCCC3	18*	-5%	3.2µM*	-17%	?	49
O=C(Nc1ccc(F)cc1)Nc1ccc(N2CCOCC2)c2nonc12	18*	-1%	-24%	-10%	?	38
CC(Sc1nnc2ccccn12)C(=O)NCc1ccc2c(c1)OCO2 (centres undefined)	-4	.	.	.	.	-10
COc1ccc(NC(=O)Nc2ccc(N3CCOCC3)c3nonc23)c(OC)c1	-1	18%	.	-5%	.	-13
Cc1cc(C)n2nc(C(=O)N/N=C/c3cccs3)nc2n1	8	-7%	9%[46.1 µM]	-13%	19%[46.1 µM]	17
S=C(Nc1ccc2cn[nH]c2c1)Nc1ccc(Cl)cc1Cl	18*	-14%	.	-12%	.	47

Screening data: PubChem, National Center for Advancing Translational Sciences (NCATS)
